Inconclusive results are not listed. Active and inactive are the calls of the source. The call rests on the fitted dose curve; in most records, active means well fitted inhibition curve with a large enough effect; inconclusive means small, poorly fitted or top-dose-only effect; inactive means no such curve, though single readings can be large or run the other way.
assay: Acumen qHTS Assay for Inhibitors of the mTORC1 Signaling Pathway in MEF (Tsc2-/-, p53-/-) Cells: Hit Validation; conditions: Acumen imaging; activity change, negative = inhibition: at 37.3 µM (top of the series);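 further: phospho-rpS6 Ser235/236 immunofluorescence normalized to propidium iodide cell count; nearly all actives have a fitted effect of over 65% in size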;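 on activity change, negative = inhibition: cells exposed to compound for 24 hours; plate controls were DMSO for no effect and 7.5 nM rapamycin control for full effect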
Potency means the concentration at half of the fitted maximal effect.

SMILES | activity change, negative = inhibition [%] | Potency
CCc1ccc(NC(=O)C2CCCN(S(=O)(=O)c3c(C)noc3/C=C/N(C)C)C2)cc1 (stereo not given) | -73.7 | –
Cc1nc2nncn2c(NCc2ccc(F)cc2)c1C | -42.2 | –
O=C(NC1CCN(Cc2ccccc2)CC1)c1ccc(Cn2c(=O)c3ccccc3n(Cc3ccc(F)cc3)c2=O)cc1 | – | 3.69 µM (active)
COc1ccc(N2CCN(C(=O)C3CCN(Cc4nc(-c5ccc(Cl)cc5)oc4C)CC3)CC2)cc1 | -10.9 | –
COc1cccc(-n2c(-c3ccco3)nc3c(cnn3-c3ccc(C)cc3)c2=O)c1 | 15.6 | –
CCOC(=O)c1sc2ccccc2c1S(=O)(=O)Nc1ccc(CC)cc1 | -9.52 | –
COC(=O)c1cc2sc(C)cc2n1Cc1ccccc1 | -16.6 | –
CCN(C(=O)C(NS(=O)(=O)c1ccc(Br)s1)c1ccccc1)c1ccc(C)c(C)c1 (stereo not given) | -46.3 | –
CCn1c2ccccc2c2cc(CN3CCN(Cc4ccc(Cl)cc4)CC3)ccc21 | – | 14.7 µM (active)
Cc1cc(C)c(NC(=O)C2CCN(c3nc4ccccc4n4cccc34)CC2)c(C)c1 | – | 14.7 µM (active)
Cc1c(C(=O)OC2CCC(C)CC2)[nH]c2c1C(=O)CC(c1ccccc1Cl)C2 (stereo not given) | -43.7 | –
CCc1ccccc1NC(=O)CSCc1cnn(-c2ccccc2)c1-n1cccc1 | 14.7 | –
CCn1c(CC2C(=O)N(C)c3ccc(Br)cc32)nc2ccccc2c1=O (stereo not given) | -27 | –
CCN1C(=O)c2ccccc2Sc2ccc(NC(=O)Cc3ccc(OC)cc3)cc21 | – | 4.14 µM (active)
COc1ccc(CNC(=O)c2cc(-c3ccc(OC)c(OC)c3)nc3n[nH]c(-c4ccc(C)cc4)c23)cc1 | -124 | –

Reference: PubChem BioAssay AID651784 (National Center for Advancing Translational Sciences (NCATS), 2012)
